Measurements taken from PubChem BioAssay (Tox21).
Inconclusive results are not listed. The source made the active and inactive calls. Unless noted, calls come from the whole dose curve.

Legend:
[1] = molecular target: Estrogen receptor (Homo sapiens) (UniProt P03372); test: qHTS assay to identify small molecule agonists of the estrogen receptor alpha (ER-alpha) signaling pathway in the presence of an antagonist (AID 1259383); note: top concentration of the series differs between compounds; nearly all actives have a fitted effect of over 15% in size
Estrogen receptor (Homo sapiens), sequence (P03372 whole entry, looked up): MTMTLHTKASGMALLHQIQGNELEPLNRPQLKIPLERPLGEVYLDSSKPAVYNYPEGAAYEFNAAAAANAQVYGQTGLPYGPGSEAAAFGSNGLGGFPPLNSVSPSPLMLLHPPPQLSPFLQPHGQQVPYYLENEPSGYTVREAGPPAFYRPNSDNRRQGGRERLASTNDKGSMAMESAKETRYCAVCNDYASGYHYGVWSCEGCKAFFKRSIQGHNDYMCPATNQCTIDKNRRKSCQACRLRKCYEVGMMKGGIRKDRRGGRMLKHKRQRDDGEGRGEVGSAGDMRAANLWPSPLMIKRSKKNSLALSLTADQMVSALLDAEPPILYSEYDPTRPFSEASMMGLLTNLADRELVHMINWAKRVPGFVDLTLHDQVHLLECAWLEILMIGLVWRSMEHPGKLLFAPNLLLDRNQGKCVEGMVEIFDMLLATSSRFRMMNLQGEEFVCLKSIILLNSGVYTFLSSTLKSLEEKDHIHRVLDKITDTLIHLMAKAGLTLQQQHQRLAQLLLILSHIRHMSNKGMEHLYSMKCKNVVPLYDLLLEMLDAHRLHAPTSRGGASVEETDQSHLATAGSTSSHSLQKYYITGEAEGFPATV
Procedure, shortened: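 Quantitative HTS confirmation: compounds titrated at 15 concentrations onto estrogen-deprived VM7Luc4E2 cells carrying a four-ERE luciferase construct, with ICI-182,780 present at 10.0nM final. Signal is luminescence after 22hr exposure.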

[2] = qHTS assay to identify small molecule agonists or antagonists of the thyroid stimulating hormone receptor (TSHR) signaling pathway - wild type cell line counter screen (AID 1259384)
Procedure, shortened: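 Wild-type HEK293 cells were plated 18 h at 37 C/5% CO2, pin-dosed with compound plus Ro20-1724 medium, held 30 min at room temperature, then given cAMP-d2 and anti-cAMP-cryptate; fluorescence was read after 1 h. Fifteen concentrations, triplicate.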

[3] = molecular target: Thyrotropin receptor (Homo sapiens) (UniProt P16473); test: qHTS assay to identify small molecule antagonists of the thyroid stimulating hormone receptor (TSHR) signaling pathway (AID 1259385); note: nearly all actives have a fitted effect of over 20% in size
Thyrotropin receptor (Homo sapiens), sequence (P16473 whole entry, looked up): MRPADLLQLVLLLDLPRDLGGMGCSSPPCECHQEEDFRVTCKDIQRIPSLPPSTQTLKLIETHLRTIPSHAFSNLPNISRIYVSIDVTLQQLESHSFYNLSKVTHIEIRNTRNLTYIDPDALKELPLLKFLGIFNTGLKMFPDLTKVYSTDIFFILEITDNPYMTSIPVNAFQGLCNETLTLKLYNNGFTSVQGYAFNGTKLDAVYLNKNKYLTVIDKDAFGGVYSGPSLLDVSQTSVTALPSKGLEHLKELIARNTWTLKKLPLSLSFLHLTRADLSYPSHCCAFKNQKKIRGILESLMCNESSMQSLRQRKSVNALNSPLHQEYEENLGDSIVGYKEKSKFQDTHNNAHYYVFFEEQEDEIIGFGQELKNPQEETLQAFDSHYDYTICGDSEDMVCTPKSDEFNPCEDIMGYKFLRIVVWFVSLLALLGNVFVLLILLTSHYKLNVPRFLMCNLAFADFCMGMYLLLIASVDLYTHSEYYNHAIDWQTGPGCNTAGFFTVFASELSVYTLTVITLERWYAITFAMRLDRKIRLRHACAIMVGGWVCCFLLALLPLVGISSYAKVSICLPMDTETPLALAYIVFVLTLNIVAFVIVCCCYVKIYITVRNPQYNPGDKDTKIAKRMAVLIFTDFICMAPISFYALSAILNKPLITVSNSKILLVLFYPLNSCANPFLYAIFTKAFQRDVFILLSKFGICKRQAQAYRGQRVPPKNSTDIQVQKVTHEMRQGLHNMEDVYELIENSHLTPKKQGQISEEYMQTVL
Procedure, shortened: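 TSHR-HEK293 cells were plated and held 18 h at 37C/5% CO2, then given compound plus Ro20-1724 and stimulated with TSH at 1.5 ng/mL final. After 30 min at room temperature, cAMP was detected with cAMP-d2/anti-cAMP-cryptate (1 h) by fluorescence.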

[4] = qHTS assay to identify small molecule agonists of the estrogen receptor alpha (ER-alpha) signaling pathway in the presence of an antagonist - cell viability counter screen (AID 1259386; active = well fitted curve in the direction sought with a large enough effect in the repeat runs; an effect the other way counts as inactive or inconclusive;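 note: series mostly up to about 92 µM; cells exposed to compounds for 22 h at 37 °C before the viability read; nearly all actives have a fitted effect of over 30% in size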)
Procedure, shortened: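 The test measures whether compounds kill ER-alpha reporter cells (VM7Luc4E2) under antagonist co-treatment (ICI-182,780, 10.0nM). Fluorescence from CellTiter-Fluor is read after a 22hr exposure.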

[5] = molecular target: Progesterone receptor (Homo sapiens) (UniProt P06401); test: qHTS assay to identify small molecule agonists of the progesterone receptor (PR) signaling pathway (AID 1346784); note: nearly all actives have a fitted effect of over 30% in size
Progesterone receptor (Homo sapiens), sequence (P06401 whole entry, looked up): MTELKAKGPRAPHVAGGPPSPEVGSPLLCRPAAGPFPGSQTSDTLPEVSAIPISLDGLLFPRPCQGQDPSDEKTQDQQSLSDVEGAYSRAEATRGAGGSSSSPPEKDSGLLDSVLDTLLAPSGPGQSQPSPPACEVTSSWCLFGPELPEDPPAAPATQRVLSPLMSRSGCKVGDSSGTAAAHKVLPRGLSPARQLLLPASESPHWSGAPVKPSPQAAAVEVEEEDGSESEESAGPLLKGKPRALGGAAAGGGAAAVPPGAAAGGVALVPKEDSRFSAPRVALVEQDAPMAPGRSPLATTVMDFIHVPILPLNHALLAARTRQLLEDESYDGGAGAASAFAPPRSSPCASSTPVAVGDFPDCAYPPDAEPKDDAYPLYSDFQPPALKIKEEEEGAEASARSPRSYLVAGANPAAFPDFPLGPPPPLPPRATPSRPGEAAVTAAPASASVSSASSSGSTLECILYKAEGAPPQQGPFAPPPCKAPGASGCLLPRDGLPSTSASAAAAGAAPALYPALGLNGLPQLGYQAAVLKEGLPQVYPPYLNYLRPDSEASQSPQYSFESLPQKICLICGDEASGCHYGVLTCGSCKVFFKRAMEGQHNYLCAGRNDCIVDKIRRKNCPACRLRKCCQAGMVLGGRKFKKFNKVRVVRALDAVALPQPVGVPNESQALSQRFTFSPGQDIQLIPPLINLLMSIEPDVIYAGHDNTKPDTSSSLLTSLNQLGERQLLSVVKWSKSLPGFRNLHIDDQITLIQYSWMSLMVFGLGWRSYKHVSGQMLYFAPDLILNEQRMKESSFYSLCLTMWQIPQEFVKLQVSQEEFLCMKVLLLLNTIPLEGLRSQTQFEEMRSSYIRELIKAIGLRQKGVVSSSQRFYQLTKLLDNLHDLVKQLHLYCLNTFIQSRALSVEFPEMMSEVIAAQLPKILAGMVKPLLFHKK
Procedure, shortened: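 Using charcoal-stripped serum (2%) to limit endogenous steroids, PR-UAS-bla HEK 293T cells received compounds for 16 hr at 37C after 6 hr plating; beta-lactamase FRET fluorescence was recorded following 2 hr substrate loading at room temperature.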

[6] = molecular target: Progesterone receptor (Homo sapiens) (UniProt P06401); test: qHTS assay to identify small molecule antagonists of the progesterone receptor (PR) signaling pathway (AID 1346795; active = well fitted inhibition curve with a large enough effect in the signal ratio in the repeat runs, not every such curve was filed as active; the % refers to the signal ratio)
Procedure, shortened: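 Inhibition of R5020-induced (1 nM final) beta-lactamase reporter signal in PR-UAS-bla HEK293T cells was scored by FRET fluorescence after overnight (16 hr) compound treatment.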

[7] = qHTS assay to identify small molecule agonists of the progesterone receptor (PR) signaling pathway - cell viability counter screen (AID 1346799); note: nearly all actives have a fitted effect of over 45% in size
Procedure, shortened: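 Cytotoxicity in PR-bla HEK293T cells: 16 h compound, 37C; CellTiter-Glo added post-FRET read; luminescence after 30 min RT.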

[8] = qHTS assay to identify small molecule antagonists of the TGF-beta/Smad signaling pathway - cell viability counter screen (AID 1346824; active = well fitted curve in the direction sought with a large enough effect in the repeat runs; an effect the other way counts as inactive or inconclusive; note: nearly all actives have a fitted effect of over 50% in size)
Procedure, shortened: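 SBE-bla HEK 293T cells were plated overnight at 37 C, then given compounds in DMSO plus TGF-beta1 (added as 0.25 ng/mL solution) for 5 hr. After the bla read, CellTiter-Glo was added to the same wells and luminescence read after 30 min at room temperature.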

[9] = qHTS assay to identify small molecule agonists of the TGF-beta/Smad signaling pathway - cell viability counter screen (AID 1346829; active = well fitted curve in the direction sought with a large enough effect in the repeat runs; an effect the other way counts as inactive or inconclusive; note: top concentration of the series differs between compounds; nearly all actives have a fitted effect of over 45% in size)
Procedure, shortened: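 Same-well cytotoxicity: CellTiter-Glo added after the 2 hr room-temperature beta-lactamase substrate step, luminescence measured 30 min later; cells had 5 hr of compound at 37 C.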

[10] = qHTS assay to identify small molecule antagonists of the progesterone receptor (PR) signaling pathway - cell viability counter screen (AID 1346798; active = well fitted curve in the direction sought with a large enough effect in the repeat runs; an effect the other way counts as inactive or inconclusive; note: series mostly up to about 92 µM; nearly all actives have a fitted effect of over 50% in size)
Procedure, shortened: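 ATP content as viability readout: CellTiter-Glo luminescence, 30 min room temperature, in PR-UAS-bla HEK293T cells after 16 hr compound/R5020 treatment at 37C and 5% CO2.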

Measured: Potency

CC(C)(C)C(=O)CCc1ccc(Cl)cc1
not listed: [10]
inactive: all other assays above

C=COCCCCO
not listed: [10]
inactive: all other assays above

OCCC(F)(F)C(F)(F)C(F)(F)C(F)(F)C(F)(F)C(F)(F)F
not listed: [7]
inactive: all other assays above

CC(=O)Nc1ccc(OCCOCCOc2ccc(NC(C)=O)cc2)cc1
inactive: all assays above

C/C=C(\C)C(=O)OC/C=C(\C)CCC=C(C)C
inactive: all assays above

CCCCC(CC)COC(=O)CC#N (stereo not given)
not listed: [10]
inactive: all other assays above

CCCC(=O)CC
not listed: [7]
inactive: all other assays above

C=CC(C)(CCC=C(C)C)OC(=O)C(C)C (stereo not given)
not listed: [10]
inactive: all other assays above

COC(=O)/C=C(\C)CCC=C(C)C
not listed: [8]
inactive: all other assays above

CCN(CC)CC
not listed: [8]
inactive: all other assays above

CC(C)CC(O)Cc1ccccc1 (stereo not given)
inactive: all assays above

CN(C)CCc1c[nH]c2ccc(CS(=O)(=O)N3CCCC3)cc12
not listed: [10]
inactive: all other assays above

CCCCN1C(=O)c2ccccc2C1=O
not listed: [8] | [9] | [10]
inactive: all other assays above

C=CC(=O)OCC[N+](C)(C)C
not listed: [4]
inactive: all other assays above

CC(C)(C)C(=O)NCCCC(=O)O
not listed: [5] | [6] | [8]
inactive: all other assays above

CCC(=O)OCCOc1ccccc1
not listed: [4] | [8] | [9]
inactive: all other assays above

Cc1ccc(OC(=O)CC(C)C)cc1
not listed: [4]
inactive: all other assays above
